Reference: PubChem BioAssay (Tox21)
Inconclusive results are not listed. The source made the active and inactive calls. Unless noted, calls come from the whole dose curve; as a rule, active = well fitted curve in the direction sought with a large enough effect in the repeat runs; inconclusive = weak or mixed curves; inactive = no such curve, though single readings can be large; an effect the other way counts as inactive or inconclusive.

Key:
[1] = qHTS assay for small molecules that induce genotoxicity in human embryonic kidney cells expressing luciferase-tagged ATAD5 (AID 651632); note: nearly all actives have a fitted effect of over 15% in size
Method in brief: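 DMSO vehicle served as the control. HEK293T reporter cells, 16 hr at 37C, then 30 min Amplite at room temperature; ATAD5 induction is measured as luciferase activity.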

[2] = qHTS assay for small molecule agonists of the p53 signaling pathway - cell viability (AID 651633; calls by dose curve;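 note: p53RE-bla HCT reporter cells with a stable beta-lactamase p53 reporter; series mostly up to about 83 µM; nearly all actives have a fitted effect of over 30% in size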)
Method in brief: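 Viability counter-read: CellTiter-Glo luminescence (30 min, room temperature) in the same p53RE-bla plates. These plates had been exposed to compounds for 16 h at 37 C.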

[3] = qHTS assay for small molecule disruptors of the mitochondrial membrane potential - cell viability (AID 720634; calls by dose curve;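 note: human HepG2 liver cancer cells; series mostly up to about 83 µM; nearly all actives have a fitted effect of over 20% in size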)
Method in brief: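 Viability of HepG2 cells is scored from ATP content by luminescence; cells are exposed to compound for 1 hr at 37 C and 5% CO2, then dosed with m-MPI dye before the CellTiter-Glo reagent.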

[4] = qHTS assay to test for compound auto fluorescence at 590 nm (red) in HepG2 cells (AID 720674)
Method in brief: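 We screened compounds on adherent HepG2 cells, incubating them for an hour at 37 C in 5% CO2 before reading emission at 590 nm under 540 nm excitation; values reflect equivalence to Rose Bengal sodium fluorescence.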

[5] = qHTS assay to test for compound auto fluorescence at 535 nm (green) in HepG2 cells (AID 720675)
[6] = qHTS assay to test for compound auto fluorescence at 460 nm (blue) in HEK293 cells (AID 720678)
Method in brief: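 HEK293 cells (2,000/well, medium with 10% dialyzed FBS) attached 4-5 hr, then exposed to compound overnight at 37C, 5% CO2. Blue fluorescence read at 405/460 nm, with triamterene as reference fluorophore.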

[7] = qHTS assay to test for compound auto fluorescence at 590 nm (red) in HEK293 cells (AID 720679)
Method in brief: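 HEK293 cells (2,000/well, 10% dialyzed FBS) attached 4-5 hr, then dosed with compound or DMSO and incubated overnight at 37C, 5% CO2. Red fluorescence read at 540/590 nm, Rose Bengal sodium as reference fluorophore.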

[8] = qHTS assay to test for compound auto fluorescence at 535 nm (green) in HEK293 cells (AID 720680)
[9] = qHTS assay to test for compound auto fluorescence at 460 nm (blue) in HEK293 cell free culture (AID 720681)
Method in brief: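 Blue fluorescence (Ex 405/Em 460 nm, triamterene-equivalent) was read immediately after pin transfer of compound or DMSO into medium (DMEM, 10% FBS) without cells.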

[10] = qHTS assay to test for compound auto fluorescence at 535 nm (green) in HEK293 cell free culture (AID 720682)
Method in brief: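 DMEM + 10% FBS, cell-free; cpd or DMSO pinned in; Ex485/Em535 read; output as fluorescein-equivalent signal.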

[11] = qHTS assay to test for compound auto fluorescence at 590 nm (red) in HEK293 cell free culture (AID 720683)
Method in brief: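 Red-channel autofluorescence of compounds in culture medium (DMEM, 10% FBS), no cells, measured at 540/590 nm. Rose Bengal sodium is the reference fluorophore for equivalence.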

[12] = qHTS assay to test for compound auto fluorescence at 590 nm (red) in HepG2 cell free culture (AID 720684)
Method in brief: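 No cells present: MEM + 10% FBS only. Compound pinned in, red label read (540/590 nm). Activity = fluorescence equivalent to Rose Bengal sodium.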

[13] = qHTS assay to test for compound auto fluorescence at 460 nm (blue) in HepG2 cell free culture (AID 720685)
Method in brief: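 Cell-free plates of MEM plus 10% FBS received 23 nL compound or DMSO vehicle; blue-channel (405/460 nm) intensity scored against triamterene as reference fluorophore.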

[14] = qHTS assay to test for compound auto fluorescence at 535 nm (green) in HepG2 cell free culture (AID 720686)
[15] = biological target: Glucocorticoid receptor (Homo sapiens) (UniProt P04150); test: qHTS assay to identify small molecule agonists of the glucocorticoid receptor (GR) signaling pathway (AID 720691; active = well fitted activation curve with a large enough effect in the signal ratio in the repeat runs, not every such curve was filed as active; the % refers to the signal ratio)
Method in brief: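 Compounds in DMSO, alongside positive controls, were added to GR-bla HeLa reporter cells and incubated 18 h at 37 C; GRE-driven beta-lactamase was detected by fluorescence after 2 h with FRET substrate at room temperature.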

[16] = qHTS assay for small molecules that induce genotoxicity in human embryonic kidney cells expressing luciferase-tagged ATAD5 - cell viability (AID 651634; calls by dose curve; note: nearly all actives have a fitted effect of over 25% in size)
Method in brief: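 Here HEK293T cells with the ATAD5 luciferase reporter are incubated with test compounds for 15.5 hr, and cytotoxicity is then gauged by measuring protease activity in live cells using fluorescence.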

[17] = qHTS assay to test for compound auto fluorescence at 460 nm (blue) in HepG2 cells (AID 720687)
Method in brief: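 Blue-channel autofluorescence (Ex/Em 405/460 nm, triamterene-equivalent) was measured after 1 hr compound exposure at 37 C, 5% CO2. Cells were HepG2, plated overnight at 37 C in MEM plus 10% FBS.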

[18] = qHTS assay for small molecule disruptors of the mitochondrial membrane potential (AID 720635)
Method in brief: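 Mitochondrial membrane potential tracked with Mito-MPS dye, red aggregates (ex 540/em 590 nm) against green monomers (ex 490/em 535 nm). Compound treatment 1 hr at 37C, dye 30 min in HepG2.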

[19] = biological target: Glucocorticoid receptor (Homo sapiens) (UniProt P04150); test: qHTS assay to identify small molecule antagonists of the glucocorticoid receptor (GR) signaling pathway (AID 720692; active = well fitted inhibition curve with a large enough effect in the signal ratio in the repeat runs, not every such curve was filed as active; the % refers to the signal ratio)
Method in brief: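 In a 1536-well cell format, compounds were added 4 h after seeding GR-bla HeLa cells, together with dexamethasone at 5 nM final; reporter activity was measured by FRET-substrate fluorescence following 18 h at 37 C.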

Measured: Potency

Chain of Glucocorticoid receptor (Homo sapiens) (P04150 whole entry, looked up): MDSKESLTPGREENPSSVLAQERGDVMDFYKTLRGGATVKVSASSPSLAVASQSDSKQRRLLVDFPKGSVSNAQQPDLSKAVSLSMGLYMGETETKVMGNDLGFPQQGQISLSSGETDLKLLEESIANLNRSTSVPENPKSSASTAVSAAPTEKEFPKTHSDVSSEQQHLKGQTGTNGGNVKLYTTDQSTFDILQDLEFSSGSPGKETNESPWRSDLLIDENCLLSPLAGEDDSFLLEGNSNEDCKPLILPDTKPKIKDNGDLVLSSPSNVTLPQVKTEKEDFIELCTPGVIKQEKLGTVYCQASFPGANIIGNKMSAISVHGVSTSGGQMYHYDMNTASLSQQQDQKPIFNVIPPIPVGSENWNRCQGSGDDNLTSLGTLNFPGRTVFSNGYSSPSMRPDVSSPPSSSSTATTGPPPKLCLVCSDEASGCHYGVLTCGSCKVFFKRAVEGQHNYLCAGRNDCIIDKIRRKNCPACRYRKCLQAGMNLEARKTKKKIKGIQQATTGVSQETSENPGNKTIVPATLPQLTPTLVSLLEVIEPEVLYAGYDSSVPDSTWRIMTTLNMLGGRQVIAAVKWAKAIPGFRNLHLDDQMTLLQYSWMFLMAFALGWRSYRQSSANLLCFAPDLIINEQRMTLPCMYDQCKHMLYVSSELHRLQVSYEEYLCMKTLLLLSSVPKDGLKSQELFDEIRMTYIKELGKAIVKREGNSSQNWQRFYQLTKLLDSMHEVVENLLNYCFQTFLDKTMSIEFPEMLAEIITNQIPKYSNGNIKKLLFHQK

CN=CNc1ccc(C)cc1C
not listed: [16] | [17] | [18] | [19]
inactive: all other assays above

NCCOS(=O)(=O)O
not listed: [1] | [18] | [19]
inactive: all other assays above

O=C/C=C/c1ccco1
not listed: [1] | [12]
inactive: all other assays above

CCCC(C)C1(CC)C(=O)N=C(S)NC1=O (centres undefined)
not listed: [1] | [6]
inactive: all other assays above

CCOC(=O)COc1ccc(Cl)cc1Cl
not listed: [1] | [14] | [16] | [17] | [18] | [19]
inactive: all other assays above

BrCC1CO1 (centres undefined)
not listed: [1] | [18] | [19]
inactive: all other assays above

C[C@]12C=CC(=O)C=C1CC[C@@H]1[C@@H]2CC[C@@]2(C)[C@H]1CC[C@]2(C)O
not listed: [1] | [11] | [15] | [19]
inactive: all other assays above

CC(Cl)(Cl)Cl
not listed: [15] | [16] | [18] | [19]
inactive: all other assays above

BrCc1ccc(Br)cc1
not listed: [1] | [15] | [19]
inactive: all other assays above

O=C(O)c1c(Cl)ccc2cc(Cl)cnc12
not listed: [1] | [2] | [18] | [19]
inactive: all other assays above

CC(O)CCl (centres undefined)
not listed: [1] | [18] | [19]
inactive: all other assays above

CC[C@H](O)C(C[C@H](C)N(C)C)(c1ccccc1)c1ccccc1
not listed: [1] | [11] | [12] | [14] | [17] | [18]
inactive: all other assays above

O=C(O)C(Cl)Br (centres undefined)
not listed: [1] | [6] | [18] | [19]
inactive: all other assays above
